The values below come from PubChem BioAssay (NCI).

Among the test systems are T-47D breast; BT-549 breast; MDA-MB-435 melanoma; SW-620 colon; MCF7 breast; HCT-116 colon; HCC-2998 colon; KM12 colon.
Holding throughout (experiment): NCI-60 one-dose screen, 48 h (100 = growth as untreated, 0 = no growth, -100 = all killed)
Common to all, as to conditions: 10 µM unless noted

About 83,000 compounds went through this panel and 20% of them were active in at least one assay; those are over-represented in the sample as a whole.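 Cell lines were cultured in 96-well plates, exposed to a single compound concentration, and assessed for percent growth 48 hours later.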 Unmarked numbers belong to inactive results. Calls of active or inactive are those of the source. How the source made its calls: active means growth percent below 10; inactive means the rest.

Take `Cc1c(C(=O)NCCN2CCOCC2)cn2ncnc(Oc3ccc(NC(=O)Nc4ccc(Cl)c(C(F)(F)F)c4)cc3)c12`: the growth was 15% in the experiment on T-47D breast; 45.6% in the experiment on BT-549 breast; 18% with MDA-MB-435 melanoma; 0.917% (active) in the experiment with SW-620 colon; 7.07% (active) in the experiment on MCF7 breast; 8.49% (active) in the experiment with HCT-116 colon. The growth is 51.1% with HCC-2998 colon and 19.6% with KM12 colon.

Regarding `O=C(Nc1c2ccccc2nc2ccccc12)c1ccccc1CN1C(=O)c2ccccc2C1=O`, the growth in the experiment on T-47D breast is 33.4%; in the experiment with BT-549 breast, 76.2%; in the experiment on MDA-MB-435 melanoma it was 30.3%; in the experiment with SW-620 colon, 15.5%; in the experiment with MCF7 breast, 10.3%; in the experiment on HCT-116 colon, 16.1%. The growth in the experiment on HCC-2998 colon is 41.4%; in the experiment with KM12 colon it was 26%.

As for `Cc1onc2c(-c3ccccc3)n[nH]c(=O)c12`, the growth in the experiment on T-47D breast was 83.3%; in the experiment on BT-549 breast, 67.7%; in the experiment with MDA-MB-435 melanoma, 96.9%; in the experiment with SW-620 colon it was 111%; with MCF7 breast, 89.8%; with HCT-116 colon it was 104%. In addition, the growth in the experiment with HCC-2998 colon is 94.8%; in the experiment on KM12 colon, 107%.

For the compound `O=C(N/N=C/[C@@H](O)[C@H](O)[C@H](O)CO)c1ccc(NC(=O)c2cccnc2)cc1`, the growth in the experiment with T-47D breast is 96.1%; in the experiment with BT-549 breast, 99%; in the experiment with MDA-MB-435 melanoma it was 104%; in the experiment on SW-620 colon, 98.9%; in the experiment with MCF7 breast, 92.6%; in the experiment on HCT-116 colon it was 103%. For the same compound, the growth in the experiment with HCC-2998 colon is 117%; in the experiment on KM12 colon, 102%.

`CN1C(=O)CNC(=O)[C@H](NC(=O)c2nc3ccccc3cc2O)CSSC[C@H]1C(=O)NCCc1nc2ccccc2cc1O`: the growth is 65.3% with T-47D breast; 79.4% with BT-549 breast; 42.4% in the experiment on MDA-MB-435 melanoma; 34% in the experiment on SW-620 colon; 47.5% in the experiment with MCF7 breast; 80% in the experiment with HCT-116 colon. Further, the growth in the experiment on HCC-2998 colon was 67.7%; in the experiment on KM12 colon it was 30%.

As to `COc1cc(/C=C/c2c(C(C)=O)c(C)nc3ccccc23)cc(OC)c1OC`, the growth was 39.7% with T-47D breast; 48.4% with BT-549 breast; -0.529% (active) with MDA-MB-435 melanoma; 29.6% in the experiment on SW-620 colon; 19.3% in the experiment with MCF7 breast; 23.9% with HCT-116 colon. In addition, the results for the growth in the experiment on HCC-2998 colon and in the experiment on KM12 colon were 54.8% and 29.1%, respectively.

On to `COc1ccc(C(=O)COC(=O)[C@H](C[Se][Se]C[C@H](NC(=O)c2ccc(Br)cc2F)C(=O)OCC(=O)c2ccc(OC)cc2)NC(=O)c2ccc(Br)cc2F)cc1`, for which the growth in the experiment with T-47D breast was -33.1% (active); in the experiment with BT-549 breast it was -89.6% (active); in the experiment with MDA-MB-435 melanoma it was 3.85% (active); with SW-620 colon, -59.7% (active); with MCF7 breast it was -57.3% (active); with HCT-116 colon it was -69.1% (active). In addition, the growth is -64.1% (active) with HCC-2998 colon and -81.6% (active) in the experiment on KM12 colon.

On to `O=CN1N=C(c2ccc(Nc3ccnc4cc(Cl)ccc34)cc2)CC1c1ccccc1` (stereo not drawn), for which the growth in the experiment on T-47D breast is 31.7%; in the experiment with BT-549 breast, 39.1%; in the experiment with MDA-MB-435 melanoma, 8.64% (active); with SW-620 colon, 31.8%; in the experiment on MCF7 breast, 18.2%; in the experiment with HCT-116 colon, 24%. The results for the growth in the experiment on HCC-2998 colon and with KM12 colon were 36.2% and 35.9%, respectively.

Regarding `COc1ccc(OC)c(/C=C/c2nnc(Nc3ccccc3)o2)c1`, the growth with T-47D breast was 80.4%; with BT-549 breast it was 97.1%; in the experiment on MDA-MB-435 melanoma it was 89.1%; in the experiment with SW-620 colon it was 113%; in the experiment with MCF7 breast, 98.3%; with HCT-116 colon it was 103%. Moreover, the growth in the experiment with HCC-2998 colon was 102%; with KM12 colon it was 89%.

Consider `CN1CCN(Cc2ccc(NC(=O)c3ccc(C(C)(C)C)c(C#Cc4cnc5cccnn45)c3)cc2C(F)(F)F)CC1`, for which the growth was 26.6% with T-47D breast; 88.5% with BT-549 breast; -88.5% (active) with MDA-MB-435 melanoma; -61.9% (active) with SW-620 colon; -74.3% (active) in the experiment on MCF7 breast; -70.8% (active) in the experiment on HCT-116 colon. The growth was -81.6% (active) in the experiment with HCC-2998 colon and -80.8% (active) in the experiment on KM12 colon.

For the compound `COc1nc2ccc(C)cc2cc1-c1nc2c(cnn2-c2ccc(Br)cc2)c(=O)[nH]1`, the growth is 58.3% in the experiment with T-47D breast; 91.2% with BT-549 breast; -27.1% (active) with MDA-MB-435 melanoma; 28.6% with SW-620 colon; 21.8% with MCF7 breast; 13.7% in the experiment with HCT-116 colon. In addition, the growth with HCC-2998 colon is 88.4%; in the experiment with KM12 colon it was 25%.

As for `O=C(/C=C/c1sc(Cl)nc1Cl)c1ccc(Br)cc1`, the growth in the experiment with T-47D breast is 91.1%; in the experiment with BT-549 breast, 97.3%; in the experiment on MDA-MB-435 melanoma, 98.4%; in the experiment on SW-620 colon, 47.7%; in the experiment with MCF7 breast it was 27.9%; with HCT-116 colon, 57.4%. In addition, the growth is 52.1% with HCC-2998 colon and 77.2% in the experiment on KM12 colon.

In the case of `Cn1cc(C(=O)c2nc(-c3cn(C)c4ccc(F)cc34)no2)c2cc(F)ccc21`, the growth was 91.2% in the experiment on T-47D breast; 106% in the experiment with BT-549 breast; 111% in the experiment on MDA-MB-435 melanoma; 90.6% with SW-620 colon; 47.3% in the experiment on MCF7 breast; 98.1% in the experiment on HCT-116 colon. Moreover, the growth is 84.6% in the experiment with HCC-2998 colon and 95.2% in the experiment with KM12 colon.

`COc1cccc(-c2nn(-c3ccccc3)cc2-c2ccnc(N3CCOCC3)c2)c1`: the growth in the experiment with T-47D breast is 51.7%; with BT-549 breast, 87.9%; in the experiment on MDA-MB-435 melanoma, 98.9%; in the experiment with SW-620 colon it was 105%; in the experiment with MCF7 breast, 87%; in the experiment with HCT-116 colon, 79.8%. The growth is 93.8% with HCC-2998 colon and 86.1% in the experiment on KM12 colon.

For `CCN(CC)c1ccc(C2=NN(C(C)=O)C(c3cc(OC)c(OC)c(OC)c3)C2)cc1` (stereo not drawn), the growth was 47.2% in the experiment with T-47D breast; -36.3% (active) in the experiment on BT-549 breast; -53% (active) in the experiment with MDA-MB-435 melanoma; 22.3% with SW-620 colon; 27% in the experiment with MCF7 breast; 6.95% (active) in the experiment on HCT-116 colon. Besides, the growth in the experiment with HCC-2998 colon was -6.47% (active); in the experiment with KM12 colon, -17% (active).

Take `CCc1nnc(NC(=O)c2nnn(-c3ccccc3)c2-c2ccco2)s1`: the growth is 85% in the experiment on T-47D breast; 102% in the experiment with BT-549 breast; 97.1% with MDA-MB-435 melanoma; 98.5% in the experiment with SW-620 colon; 78.6% with MCF7 breast; 64.2% in the experiment on HCT-116 colon. Further, the growth is 110% in the experiment on HCC-2998 colon and 96.9% in the experiment with KM12 colon.
